Results: the supplement of paper PMC8728848
This is one part of a sample in which the strongest signals are shown more often than they occur.

Columns and labels:
Experiment in all cases: glycan array binding signal (z-score within array); higher = stronger binding
Conditions in all cases: glycan notation: IUPAC condensed, linker removed
[1] = target: Glc(a1-4)Glc
Procedure, shortened: (§1)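 The Consortium for Functional Glycomics database supplied 3228 glycan arrays, of which those lacking an available protein sequence were dropped. The binding signal, a within-array Z-score, was averaged across arrays of the same protein sequence and across linkers. Negative scores can be read as non-binding.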

[2] = target: GlcA(b1-3)Gal
Procedure, shortened: as §1

[3] = target: GlcNAc(a1-3)Gal(b1-4)GlcNAc
Procedure, shortened: as §1

[4] = target: GlcNAc(a1-4)Gal(b1-4)GlcNAc(b1-3)Gal(b1-4)GlcNAc(b1-3)Gal(b1-4)GlcNAc
Procedure, shortened: as §1

[5] = target: GlcNAc(a1-6)Gal(b1-4)GlcNAc
Procedure, shortened: as §1

[6] = target: GlcNAc(b1-2)Man(a1-3)[GlcNAc(b1-2)Man(a1-6)]Man(b1-4)GlcNAc(b1-4)GlcNAc
Procedure, shortened: as §1

[7] = target: GlcNAc(b1-2)Man(a1-3)[GlcNAc(b1-4)][GlcNAc(b1-2)Man(a1-6)]Man(b1-4)GlcNAc(b1-4)[Fuc(a1-6)]GlcNAc
Procedure, shortened: as §1

[8] = target: GlcNAc(b1-2)[GlcNAc(b1-6)]Man(a1-6)[GlcNAc(b1-2)Man(a1-3)]Man(b1-4)GlcNAc(b1-4)GlcNAc
Procedure, shortened: as §1

[9] = target: GlcNAc(b1-2)[GlcNAc(b1-6)]Man(a1-6)[GlcNAc(b1-2)Man(a1-3)]Man(b1-4)GlcNAc(b1-4)[Fuc(a1-6)]GlcNAc
Procedure, shortened: as §1

[10] = target: GlcNAc(b1-3)Gal(b1-3)GalNAc
Procedure, shortened: as §1

[11] = target: GlcNAc(b1-3)Gal(b1-4)GlcNAc(b1-3)Gal(b1-4)GlcNAc
Procedure, shortened: as §1

[12] = target: GlcNAc(b1-3)Gal(b1-4)GlcNAc(b1-3)Gal(b1-4)GlcNAc(b1-3)Gal(b1-4)GlcNAc(b1-3)Gal(b1-4)GlcNAc(b1-2)[GlcNAc(b1-3)Gal(b1-4)GlcNAc(b1-3)Gal(b1-4)GlcNAc(b1-3)Gal(b1-4)GlcNAc(b1-3)Gal(b1-4)GlcNAc(b1-6)]Man(a1-6)[GlcNAc(b1-3)Gal(b1-4)GlcNAc(b1-3)Gal(b1-4)GlcNAc(b1-3)Gal(b1-4)GlcNAc(b1-3)Gal(b1-4)GlcNAc(b1-2)Man(a1-3)]Man(b1-4)GlcNAc(b1-4)[Fuc(a1-6)]GlcNAc
Procedure, shortened: as §1

[13] = target: GlcNAc(b1-3)Gal(b1-4)GlcNAc(b1-3)[GlcNAc(b1-3)Gal(b1-4)GlcNAc(b1-3)]GalNAc
Procedure, shortened: as §1

[14] = target: GlcNAc(b1-3)Gal(b1-4)GlcNAc(b1-6)[GlcNAc(b1-3)Gal(b1-3)]GalNAc
Procedure, shortened: as §1

[15] = target: GlcNAc(b1-3)Man
Procedure, shortened: as §1

[16] = target: Man(a1-2)Man(a1-3)[Man(a1-6)]Man(a1-6)[Man(a1-2)Man(a1-3)]Man(b1-4)GlcNAc(b1-4)GlcNAc
Procedure, shortened: as §1

[17] = target: Man(a1-2)Man(a1-6)[Man(a1-3)]Man(a1-6)[Man(a1-2)Man(a1-2)Man(a1-3)]Man
Procedure, shortened: as §1

[18] = target: Man(a1-3)[Man(a1-6)]Man(a1-6)[Man(a1-2)Man(a1-3)]Man(b1-4)GlcNAc(b1-4)GlcNAc
Procedure, shortened: as §1

[19] = target: Neu5Ac(a2-3)Gal(b1-3)GalNAc(b1-4)[Neu5Ac(a2-3)]Gal(b1-4)Glc
Procedure, shortened: as §1

[20] = target: Neu5Ac(a2-3)Gal(b1-3)[Neu5Ac(a2-6)]GlcNAc(b1-3)[Fuc(a1-3)[Gal(b1-4)]GlcNAc(b1-6)]Gal(b1-4)Glc
Procedure, shortened: as §1

[21] = target: Neu5Ac(a2-3)Gal(b1-4)GlcNAc(b1-2)Man(a1-3)[GlcNAc(b1-4)][Neu5Ac(a2-3)Gal(b1-4)GlcNAc(b1-2)Man(a1-6)]Man(b1-4)GlcNAc(b1-4)GlcNAc
Procedure, shortened: as §1

[22] = target: Neu5Ac(a2-3)Gal(b1-4)GlcNAc(b1-3)Gal(b1-4)GlcNAc(b1-3)[Neu5Ac(a2-3)Gal(b1-4)GlcNAc(b1-3)Gal(b1-4)GlcNAc(b1-6)]GalNAc
Procedure, shortened: as §1

[23] = target: Neu5Ac(a2-3)Gal(b1-4)GlcNAc(b1-3)Gal(b1-4)GlcNAc(b1-6)[Gal(b1-3)]GalNAc
Procedure, shortened: as §1

[24] = target: Neu5Ac(a2-3)GalNAc(b1-4)GlcNAc
Procedure, shortened: as §1

[25] = target: Neu5Ac(a2-6)Gal(b1-4)GlcNAc(b1-2)Man(a1-3)Man(b1-4)GlcNAc(b1-4)GlcNAc
Procedure, shortened: as §1

[26] = target: Neu5Ac(a2-6)Gal(b1-4)GlcNAc(b1-3)Gal(b1-3)GlcNAc
Procedure, shortened: as §1

[27] = target: Neu5Ac(a2-8)Neu5Ac(a2-3)Gal(b1-3)GalNAc(b1-4)[Neu5Ac(a2-3)]Gal(b1-4)Glc
Procedure, shortened: as §1

[28] = target: Neu5Ac9Ac(a2-6)Gal(b1-4)GlcNAc
Procedure, shortened: as §1

[29] = target: Neu5Gc(a2-3)Gal(b1-4)[Fuc(a1-3)]GlcNAc
Procedure, shortened: as §1

[30] = target: Neu5Gc(a2-8)Neu5Gc(a2-6)Gal(b1-4)GlcNAc
Procedure, shortened: as §1

B1: SSR2 (Sclerotium rolfsii) (protein)
chain: MVYKITVRVYQTNPDAFFHPVEKTVWKYANGGTWSITDDQHVLTMGGSGTSGTLRFHADNGESFTATFGVHNYKRWCDIVTNLAADETGMVINQQYYSQKNREEARERQLSNYQVKNAKGRNFQIVYTEAEGNDLHANLIIG
**Q.** What does the source list for B1?
**A.** glycan array binding signal (z-score) [1]: -0.262; glycan array binding signal (z-score) [2]: -0.282; glycan array binding signal (z-score) [3]: 3.71; glycan array binding signal (z-score) [4]: 6.99; glycan array binding signal (z-score) [5]: 0.528; glycan array binding signal (z-score) [6]: 6.77; glycan array binding signal (z-score) [7]: 2.85; glycan array binding signal (z-score) [8]: 4.32; glycan array binding signal (z-score) [9]: 4.49; glycan array binding signal (z-score) [10]: 3.63; glycan array binding signal (z-score) [11]: 0.873; glycan array binding signal (z-score) [12]: 1.3; glycan array binding signal (z-score) [13]: 0.552; glycan array binding signal (z-score) [14]: 1.62; glycan array binding signal (z-score) [15]: -0.149; glycan array binding signal (z-score) [16]: -0.276; glycan array binding signal (z-score) [17]: -0.303; glycan array binding signal (z-score) [18]: -0.244; glycan array binding signal (z-score) [19]: -0.28; glycan array binding signal (z-score) [20]: -0.288; glycan array binding signal (z-score) [21]: -0.284; glycan array binding signal (z-score) [22]: -0.267; glycan array binding signal (z-score) [23]: 0.625; glycan array binding signal (z-score) [24]: -0.279; glycan array binding signal (z-score) [25]: -0.286; glycan array binding signal (z-score) [26]: -0.286; glycan array binding signal (z-score) [27]: -0.271; glycan array binding signal (z-score) [28]: -0.291; glycan array binding signal (z-score) [29]: -0.284; glycan array binding signal (z-score) [30]: -0.286
